# Values without a mark were called inactive. Inconclusive results are not listed. Entries that show only a call come without a potency. Activity calls are given as the source filed them. Unless noted, the call rests on the fitted dose curve; in most records, active means well fitted curve in the direction sought with a large enough effect in the repeat runs; inconclusive means weak or mixed curves; inactive means no such curve, though single readings can be large; an effect the other way counts as inactive or inconclusive.
# Key:
# [1] = biological target: Estrogen receptor beta (Homo sapiens) (UniProt Q92731); test: qHTS assay to identify small molecule agonists of the estrogen receptor beta (ER-beta) signaling pathway (AID 1259377; active means well fitted activation curve with a large enough effect in the signal ratio in the repeat runs, not every such curve was filed as active; the % refers to the signal ratio)
# In short: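 Ratiometric beta-lactamase FRET read-out came after 2 h substrate loading at room temperature. It followed 16 h compound treatment at 37C of GripTite HEK293T cells carrying a UAS-bla reporter, plated in 2% charcoal-stripped FBS medium.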
# [2] = biological target: Estrogen receptor beta (Homo sapiens) (UniProt Q92731); test: qHTS assay to identify small molecule antagonists of the estrogen receptor beta (ER-beta) signaling pathway (AID 1259378; active means well fitted inhibition curve with a large enough effect in the signal ratio in the repeat runs, not every such curve was filed as active; the % refers to the signal ratio; further: potency means the concentration at half of the fitted maximal effect)
# In short: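 ER-beta-UAS-bla HEK293T (GripTite) cells in 2% charcoal-stripped FBS medium were preincubated 6 hr at 37C, dosed with compound, then stimulated with 1 nM E2 (final) for 16 hr; beta-lactamase reporter read by B/G FRET fluorescence after 2 hr substrate loading.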
# [3] = qHTS assay to identify small molecule agonists of the androgen receptor (AR) signaling pathway in the presence of an antagonist - cell viability counter screen (AID 1259379); further: nearly all actives have a fitted effect of over 25% in size; further: potency means the concentration at half of the fitted maximal effect;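 on activity change, negative = cytotoxicity: MDA-kb2 human breast cancer cells carrying an MMTV luciferase reporter; series mostly up to about 92 µM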
# In short: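 Fluorescence from CellTiter-Fluor, added after 15 hr and read 1 hr later, gave cell viability. Cells were MDA-kb2 exposed to compounds (15 concentrations) in the presence of 3.0uM nilutamide at 37C, 0% CO2.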
# [4] = qHTS assay to identify small molecule agonists of the estrogen receptor beta (ER-beta) signaling pathway - cell viability counter screen (AID 1259380); further: nearly all actives have a fitted effect of over 30% in size; further: potency means the concentration at half of the fitted maximal effect
# In short: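 Same-well viability counter screen. Cells: ER-beta-UAS-bla HEK293T, plated 6 hr before compound, in 2% charcoal-stripped FBS. Compound exposure 16 hr, 37C; viability by CellTiter-Glo luminescence after 30 min at room temperature.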
# [5] = biological target: Androgen receptor (Homo sapiens) (UniProt P10275); test: qHTS assay to identify small molecule agonists of the androgen receptor (AR) signaling pathway in the presence of an antagonist (AID 1259381; calls by dose curve; further: nearly all actives have a fitted effect of over 15% in size)
# In short: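 Cells are MDA-kb2 (human breast carcinoma, MMTV-luc, AR/GR responsive). Nilutamide is present at 3.0uM final throughout; compounds are added at 15 concentrations and incubated 16hr at 37C before ONE-Glo luminescence detection.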
# [6] = qHTS assay to identify small molecule antagonists of the estrogen receptor beta (ER-beta) signaling pathway - cell viability counter screen (AID 1259382); further: nearly all actives have a fitted effect of over 55% in size; further: potency means the concentration at half of the fitted maximal effect; on activity change, negative = cytotoxicity: series mostly up to about 92 µM
# In short: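 Following a 6 hr plating period, HEK293T cells carrying a UAS-driven beta-lactamase reporter under ER-beta control received compounds and 1nM E2 (final). After 16 hr at 37C and 2 hr substrate loading, CellTiter-Glo luminescence indicated viability.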
# [7] = biological target: Estrogen receptor (Homo sapiens) (UniProt P03372); test: qHTS assay to identify small molecule agonists of the estrogen receptor alpha (ER-alpha) signaling pathway in the presence of an antagonist (AID 1259383; calls by dose curve; further: top concentration of the series differs between compounds; nearly all actives have a fitted effect of over 15% in size)
# In short: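 Cells are hormone-deprived for 5 days (charcoal-stripped FBS, no phenol red), plated for 24hr, spiked with 10.0nM ICI-182,780, then dosed at 15 concentrations. After 22hr at 37C, ONE-Glo luminescence reports ERE-luciferase activity.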
# [8] = qHTS assay to identify small molecule agonists or antagonists of the thyroid stimulating hormone receptor (TSHR) signaling pathway - wild type cell line counter screen (AID 1259384; calls by dose curve)
# In short: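 Wild-type HEK293 cells were plated 18 h at 37 C/5% CO2, pin-dosed with compound plus Ro20-1724 medium, held 30 min at room temperature, then given cAMP-d2 and anti-cAMP-cryptate; fluorescence was read after 1 h. Fifteen concentrations, triplicate.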
# [9] = biological target: Thyrotropin receptor (Homo sapiens) (UniProt P16473); test: qHTS assay to identify small molecule antagonists of the thyroid stimulating hormone receptor (TSHR) signaling pathway (AID 1259385; calls by dose curve; further: nearly all actives have a fitted effect of over 20% in size)
# In short: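 TSHR-HEK293 cells were plated and held 18 h at 37C/5% CO2, then given compound plus Ro20-1724 and stimulated with TSH at 1.5 ng/mL final. After 30 min at room temperature, cAMP was detected with cAMP-d2/anti-cAMP-cryptate (1 h) by fluorescence.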
# [10] = qHTS assay to identify small molecule agonists of the estrogen receptor alpha (ER-alpha) signaling pathway in the presence of an antagonist - cell viability counter screen (AID 1259386);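 further: series mostly up to about 92 µM; cells exposed to compounds for 22 h at 37 °C before the viability read; nearly all actives have a fitted effect of over 30% in size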
# In short: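 Cells are starved of estrogens for 5 days in charcoal-stripped serum, seeded for 24hr and co-treated with ICI-182,780 (10.0nM final) and test compounds. After 22hr at 37C, viability is read as CellTiter-Fluor fluorescence.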
# [11] = biological target: Progesterone receptor (Homo sapiens) (UniProt P06401); test: qHTS assay to identify small molecule agonists of the progesterone receptor (PR) signaling pathway (AID 1346784; calls by dose curve; further: nearly all actives have a fitted effect of over 30% in size)
# In short: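 Agonist qHTS: compounds pinned onto 3,000 PR-UAS-bla HEK 293T cells per well in charcoal-stripped serum medium, 16hr at 37C, then beta-lactamase activity measured by LiveBLAzer FRET fluorescence after 2 hours at room temperature.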
# [12] = biological target: Progesterone receptor (Homo sapiens) (UniProt P06401); test: qHTS assay to identify small molecule antagonists of the progesterone receptor (PR) signaling pathway (AID 1346795; active means well fitted inhibition curve with a large enough effect in the signal ratio in the repeat runs, not every such curve was filed as active; the % refers to the signal ratio; further: potency means the concentration at half of the fitted maximal effect)
# In short: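 Antagonist mode with agonist R5020 at 1 nM final and 16 hr incubation at 37C. Reporter was beta-lactamase driven by UAS in HEK293T (PR-UAS-bla), 2% charcoal-stripped serum; signal from LiveBLAzer FRET substrate, 2 hr at room temperature.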
# [13] = qHTS assay to identify small molecule antagonists of the progesterone receptor (PR) signaling pathway - cell viability counter screen (AID 1346798); further: nearly all actives have a fitted effect of over 50% in size; further: potency means the concentration at half of the fitted maximal effect; on activity change, negative = cytotoxicity: series mostly up to about 92 µM
# In short: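 Cytotoxicity read as CellTiter-Glo luminescence (30 min, room temperature) in the same wells as the beta-lactamase readout. HEK293T PR-UAS-bla cells in charcoal-stripped 2% FBS received compound and R5020, then 16 h at 37C, 5% CO2.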
# [14] = qHTS assay to identify small molecule agonists of the progesterone receptor (PR) signaling pathway - cell viability counter screen (AID 1346799; calls by dose curve; further: nearly all actives have a fitted effect of over 45% in size; further: potency means the concentration at half of the fitted maximal effect)
# In short: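 Cytotoxicity measured by CellTiter-Glo luminescence (30 min, RT) in the same wells as the PR beta-lactamase agonist read. Those HEK293T cells had 16 h compound treatment at 37 C in 2% charcoal-stripped FBS medium.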
# [15] = qHTS assay to identify small molecule antagonists of the TGF-beta/Smad signaling pathway - cell viability counter screen (AID 1346824); further: nearly all actives have a fitted effect of over 50% in size
# In short: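 SBE-bla HEK 293T cells were plated overnight at 37 C, then given compounds in DMSO plus TGF-beta1 (added as 0.25 ng/mL solution) for 5 hr. After the bla read, CellTiter-Glo was added to the same wells and luminescence read after 30 min at room temperature.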
# [16] = qHTS assay to identify small molecule agonists of the TGF-beta/Smad signaling pathway - cell viability counter screen (AID 1346829); further: top concentration of the series differs between compounds; nearly all actives have a fitted effect of over 45% in size
# In short: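 Luminescence from CellTiter-Glo, read after a 30 min room-temperature incubation, gives cell viability of SBE-bla HEK 293T cells treated 5 hr with compounds at 37 C.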
# [17] = qHTS assay to identify small molecule agonists of the TGF-beta/Smad signaling pathway (AID 1346859; active means well fitted activation curve with a large enough effect in the signal ratio in the repeat runs, not every such curve was filed as active; the % refers to the signal ratio; further: series mostly up to about 77 µM)
# In short: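 Fluorescence (ex 405 nm; em 460 and 530 nm) was read 2 h after LiveBLAzer FRET substrate at RT. The preceding compound treatment of overnight-plated SBE-bla HEK293T cells lasted 5 h at 37 C.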
# [18] = Human pregnane X receptor (PXR) small molecule agonists, qHTS cell viability counter screen (AID 1346977); further: nearly all actives have a fitted effect of over 50% in size; further: potency means the concentration at half of the fitted maximal effect
# In short: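 Same-well viability read: CellTiter-Fluor added after 23 hr compound exposure, fluorescence measured 1 hr later. Cells were PXR-Luc HepG2 seeded at 2,000/well in 5% charcoal-stripped FBS medium, rested 5 hr before dosing at 37 C.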
# [19] = biological target: Thyrotropin-releasing hormone receptor (Homo sapiens) (UniProt P34981); test: qHTS assay to identify small molecule antagonists of the thyrotropin-releasing hormone receptor (TRHR) signaling pathway (AID 1346877; active means well fitted inhibition curve with a large enough effect in the repeat runs, not every such curve was filed as active; further: series mostly up to about 51 µM)
# In short: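 Cells (TRHR-HEK293) are plated and kept 18 h at 37 °C/5% CO2. A calcium-sensitive dye is added for 2 h, compound follows for 5 min at room temperature, and TRH is then given at 1 nM final.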
# [20] = biological target: Thyrotropin-releasing hormone receptor (Homo sapiens) (UniProt P34981); test: qHTS assay to identify small molecule agonists of the thyrotropin-releasing hormone receptor (TRHR) signaling pathway (AID 1346891; calls by dose curve; further: series mostly up to about 58 µM)
# In short: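 Agonist-mode intracellular calcium readout: kinetic fluorescence over 3 min at 1 s intervals after compound addition to TRHR-HEK293 cells (18 h seeded, 2 h dye-loaded at 37 C). Fifteen concentrations, triplicates.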
# Chain of Thyrotropin-releasing hormone receptor (Homo sapiens) (P34981 whole entry, looked up): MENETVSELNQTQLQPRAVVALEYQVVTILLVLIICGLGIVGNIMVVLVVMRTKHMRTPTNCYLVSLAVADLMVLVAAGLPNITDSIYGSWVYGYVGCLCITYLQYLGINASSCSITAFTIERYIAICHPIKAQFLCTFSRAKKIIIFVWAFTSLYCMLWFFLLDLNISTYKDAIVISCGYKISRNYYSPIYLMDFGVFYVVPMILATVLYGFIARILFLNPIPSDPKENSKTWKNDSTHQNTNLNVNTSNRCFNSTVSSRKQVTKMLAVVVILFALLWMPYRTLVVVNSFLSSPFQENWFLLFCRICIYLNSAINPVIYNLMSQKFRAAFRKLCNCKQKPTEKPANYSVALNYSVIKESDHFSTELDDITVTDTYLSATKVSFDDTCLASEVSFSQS
# Chain of Estrogen receptor beta (Homo sapiens) (Q92731 whole entry, looked up): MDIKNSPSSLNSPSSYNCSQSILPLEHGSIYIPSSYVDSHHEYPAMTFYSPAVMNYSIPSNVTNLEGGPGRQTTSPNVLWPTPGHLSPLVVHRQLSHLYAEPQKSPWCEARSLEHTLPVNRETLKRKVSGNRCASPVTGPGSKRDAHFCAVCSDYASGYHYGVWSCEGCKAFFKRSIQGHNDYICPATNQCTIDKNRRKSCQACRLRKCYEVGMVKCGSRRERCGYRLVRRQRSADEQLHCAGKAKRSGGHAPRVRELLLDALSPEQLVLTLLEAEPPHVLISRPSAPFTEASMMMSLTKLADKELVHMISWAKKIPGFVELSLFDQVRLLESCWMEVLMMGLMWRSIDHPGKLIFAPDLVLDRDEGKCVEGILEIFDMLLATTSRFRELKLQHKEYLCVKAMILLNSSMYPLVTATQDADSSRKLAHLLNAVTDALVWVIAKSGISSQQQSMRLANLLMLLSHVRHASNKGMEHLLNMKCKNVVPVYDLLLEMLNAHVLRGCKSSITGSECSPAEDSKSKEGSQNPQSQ
# Chain of Estrogen receptor (Homo sapiens) (P03372 whole entry, looked up): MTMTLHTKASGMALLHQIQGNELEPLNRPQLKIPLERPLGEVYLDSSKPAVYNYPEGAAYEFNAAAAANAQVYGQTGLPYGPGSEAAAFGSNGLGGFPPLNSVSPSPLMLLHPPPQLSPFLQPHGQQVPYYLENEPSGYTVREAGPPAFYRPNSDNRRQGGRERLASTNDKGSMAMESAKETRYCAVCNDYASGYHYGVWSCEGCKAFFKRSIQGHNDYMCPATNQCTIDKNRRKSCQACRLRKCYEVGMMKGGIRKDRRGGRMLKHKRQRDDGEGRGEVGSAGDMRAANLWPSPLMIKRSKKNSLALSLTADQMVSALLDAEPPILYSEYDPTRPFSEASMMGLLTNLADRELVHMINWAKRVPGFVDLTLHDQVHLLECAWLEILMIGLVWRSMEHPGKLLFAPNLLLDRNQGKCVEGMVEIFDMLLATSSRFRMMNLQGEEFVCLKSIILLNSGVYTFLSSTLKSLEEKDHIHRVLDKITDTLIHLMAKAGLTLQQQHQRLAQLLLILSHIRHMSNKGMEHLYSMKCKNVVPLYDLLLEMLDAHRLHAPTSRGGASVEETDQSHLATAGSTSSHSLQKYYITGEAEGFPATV
# Chain of Thyrotropin receptor (Homo sapiens) (P16473 whole entry, looked up): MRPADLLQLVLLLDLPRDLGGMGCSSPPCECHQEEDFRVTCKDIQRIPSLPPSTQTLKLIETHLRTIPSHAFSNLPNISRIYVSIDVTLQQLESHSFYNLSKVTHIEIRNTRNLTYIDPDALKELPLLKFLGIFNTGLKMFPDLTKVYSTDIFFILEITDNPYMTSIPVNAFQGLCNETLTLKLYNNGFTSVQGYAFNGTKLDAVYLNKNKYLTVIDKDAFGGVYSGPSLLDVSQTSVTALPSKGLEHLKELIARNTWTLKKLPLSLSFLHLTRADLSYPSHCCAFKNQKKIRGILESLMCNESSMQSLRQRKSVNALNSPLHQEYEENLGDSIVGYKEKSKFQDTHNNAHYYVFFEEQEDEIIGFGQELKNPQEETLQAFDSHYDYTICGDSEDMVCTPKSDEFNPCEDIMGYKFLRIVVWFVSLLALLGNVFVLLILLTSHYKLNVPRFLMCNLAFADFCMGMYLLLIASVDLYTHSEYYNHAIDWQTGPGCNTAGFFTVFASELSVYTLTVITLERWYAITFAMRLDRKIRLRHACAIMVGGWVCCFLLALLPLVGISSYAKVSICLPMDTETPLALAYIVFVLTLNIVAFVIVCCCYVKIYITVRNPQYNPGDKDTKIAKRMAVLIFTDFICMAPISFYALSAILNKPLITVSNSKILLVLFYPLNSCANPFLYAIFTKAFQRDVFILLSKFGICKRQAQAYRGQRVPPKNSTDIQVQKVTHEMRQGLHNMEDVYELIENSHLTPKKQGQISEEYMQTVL
# Chain of Androgen receptor (Homo sapiens) (P10275 whole entry, looked up): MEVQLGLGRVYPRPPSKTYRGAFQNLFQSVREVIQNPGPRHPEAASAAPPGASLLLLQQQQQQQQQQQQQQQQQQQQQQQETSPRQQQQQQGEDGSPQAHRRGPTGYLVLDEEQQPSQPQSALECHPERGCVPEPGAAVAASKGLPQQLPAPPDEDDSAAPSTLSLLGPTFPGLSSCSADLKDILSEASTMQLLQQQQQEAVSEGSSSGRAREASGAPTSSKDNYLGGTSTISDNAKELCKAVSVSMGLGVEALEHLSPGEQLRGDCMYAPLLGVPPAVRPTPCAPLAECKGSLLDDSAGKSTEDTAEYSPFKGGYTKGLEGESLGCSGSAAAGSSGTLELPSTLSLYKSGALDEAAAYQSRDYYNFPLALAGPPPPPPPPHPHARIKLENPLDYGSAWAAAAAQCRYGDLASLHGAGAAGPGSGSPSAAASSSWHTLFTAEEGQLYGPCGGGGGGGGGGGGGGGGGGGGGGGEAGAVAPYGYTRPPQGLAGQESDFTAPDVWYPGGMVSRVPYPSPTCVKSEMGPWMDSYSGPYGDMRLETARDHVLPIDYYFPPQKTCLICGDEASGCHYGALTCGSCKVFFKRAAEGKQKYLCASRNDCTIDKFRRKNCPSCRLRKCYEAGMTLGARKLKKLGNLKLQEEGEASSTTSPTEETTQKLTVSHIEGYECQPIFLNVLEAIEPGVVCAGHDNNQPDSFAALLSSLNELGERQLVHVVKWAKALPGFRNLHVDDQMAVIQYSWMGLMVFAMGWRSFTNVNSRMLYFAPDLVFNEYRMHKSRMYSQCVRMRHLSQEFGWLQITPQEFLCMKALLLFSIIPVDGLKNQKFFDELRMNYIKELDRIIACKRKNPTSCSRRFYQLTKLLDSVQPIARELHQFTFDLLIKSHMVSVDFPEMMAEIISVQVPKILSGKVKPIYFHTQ
# Chain of Progesterone receptor (Homo sapiens) (P06401 whole entry, looked up): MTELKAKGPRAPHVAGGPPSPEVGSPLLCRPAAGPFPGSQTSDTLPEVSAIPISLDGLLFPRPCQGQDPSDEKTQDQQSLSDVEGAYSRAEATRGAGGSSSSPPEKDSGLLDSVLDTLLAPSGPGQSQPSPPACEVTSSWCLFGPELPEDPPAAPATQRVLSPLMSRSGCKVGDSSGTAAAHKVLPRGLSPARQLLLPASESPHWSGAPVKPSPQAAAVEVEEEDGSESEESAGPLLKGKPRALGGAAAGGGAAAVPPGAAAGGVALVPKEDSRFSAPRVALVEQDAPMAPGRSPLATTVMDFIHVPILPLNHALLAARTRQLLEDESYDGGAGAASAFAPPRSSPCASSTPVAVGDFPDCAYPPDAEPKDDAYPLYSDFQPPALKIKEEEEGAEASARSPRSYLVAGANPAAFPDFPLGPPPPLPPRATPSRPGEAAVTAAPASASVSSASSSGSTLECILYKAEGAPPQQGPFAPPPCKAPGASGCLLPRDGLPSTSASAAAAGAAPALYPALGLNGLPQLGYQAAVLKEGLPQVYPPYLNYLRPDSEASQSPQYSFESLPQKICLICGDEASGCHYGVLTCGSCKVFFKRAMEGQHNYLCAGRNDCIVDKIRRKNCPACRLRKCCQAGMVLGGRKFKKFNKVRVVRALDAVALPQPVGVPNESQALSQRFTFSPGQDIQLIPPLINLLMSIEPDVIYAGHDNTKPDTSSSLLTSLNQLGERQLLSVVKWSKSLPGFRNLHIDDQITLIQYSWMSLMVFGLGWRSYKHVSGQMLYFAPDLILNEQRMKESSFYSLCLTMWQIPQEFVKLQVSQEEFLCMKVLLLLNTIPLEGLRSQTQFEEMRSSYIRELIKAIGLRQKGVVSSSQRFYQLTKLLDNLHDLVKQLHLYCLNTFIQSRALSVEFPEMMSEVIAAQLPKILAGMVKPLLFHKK
smiles,measurement,setting,value
Cc1cccc(C)n1,Potency,[1],inactive
same,Potency,[2],inactive
same,Potency,[3],inactive
same,Potency,[4],inactive
same,Potency,[5],inactive
same,Potency,[6],inactive
same,Potency,[7],inactive
same,outcome,[8],inactive
same,Potency,[9],inactive
same,Potency,[10],inactive
same,outcome,[11],inactive
same,Potency,[12],inactive
same,Potency,[13],inactive
same,Potency,[14],inactive
same,Potency,[15],inactive
same,Potency,[16],inactive
same,Potency,[17],inactive
same,Potency,[18],inactive
COCC(=O)O[C@]1(CCN(C)CCCc2nc3ccccc3[nH]2)CCc2cc(F)ccc2[C@@H]1C(C)C,Potency,[1],inactive
same,Potency,[2],11.9 µM (active)
same,Potency,[3],23.7 µM (active)
same,Potency,[4],21.1 µM (active)
same,Potency,[5],inactive
same,Potency,[6],18.8 µM (active)
same,Potency,[7],inactive
same,outcome,[8],inactive
same,Potency,[10],inactive
same,Potency,[12],26.6 µM (active)
same,Potency,[13],26.6 µM (active)
same,Potency,[14],21.1 µM (active)
same,Potency,[17],inactive
same,Potency,[19],inactive
same,Potency,[20],inactive
same,Potency,[18],23.7 µM (active)
CCCCCCCC/C=C/CCCOC(C)=O,Potency,[1],inactive
same,Potency,[2],inactive
same,Potency,[3],inactive
same,Potency,[4],inactive
same,Potency,[6],inactive
same,Potency,[7],inactive
same,outcome,[8],inactive
same,Potency,[9],inactive
same,Potency,[10],inactive
same,outcome,[11],inactive
same,Potency,[12],inactive
same,Potency,[13],inactive
same,Potency,[14],inactive
same,Potency,[15],inactive
same,Potency,[16],inactive
same,Potency,[17],inactive
same,Potency,[19],inactive
same,Potency,[20],inactive
same,Potency,[18],inactive
C=C/C=C/C=C/CCCCC,activation,[1],-0.263% [at 19 µM]
same,"activity, negative = inhibition",[2],-14.6% [at 19 µM]
same,"activity change, negative = cytotoxicity",[3],1.29% [at 19 µM]
same,"activity change, negative = cytotoxicity",[4],-7.99% [at 19 µM]
same,activation,[5],5.43% [at 19 µM]
same,"activity change, negative = cytotoxicity",[6],0.024% [at 19 µM]
same,activation,[7],-1.21% [at 19 µM]
same,cAMP activity change,[8],0.413% [at 18.9 µM]
same,"activity change, negative = inhibition",[9],1.23% [at 19 µM]
same,"activity change, negative = cytotoxicity",[10],-2.67% [at 19 µM]
same,activation,[11],-1.1% [at 19 µM]
same,"activity change, negative = cytotoxicity",[13],13.8% [at 18.9 µM]
same,"activity change, negative = cytotoxicity",[14],-2.82% [at 19 µM]
same,"viability change, negative = cytotoxic",[15],-6.86% [at 15.8 µM]
same,"activity change, negative = cytotoxicity",[16],-1.35% [at 15.8 µM]
same,activation,[17],-2.28% [at 15.8 µM]
